ST2 inh – inhibitors of human ST2 (IL1RL1) binding to IL-33, primary screen, biochemical, AlphaLISA; 78,000 tested, 2.3% active; Interleukin-1 receptor-like 1 (Homo sapiens), Q01638; inhibition, % for hits at 17 µM; AlphaLISA ST2-Fc/biotin-IL-33 interaction, 1 h; in the data active = inhibition above about 30%
Target sequence (Q01638 whole entry, looked up): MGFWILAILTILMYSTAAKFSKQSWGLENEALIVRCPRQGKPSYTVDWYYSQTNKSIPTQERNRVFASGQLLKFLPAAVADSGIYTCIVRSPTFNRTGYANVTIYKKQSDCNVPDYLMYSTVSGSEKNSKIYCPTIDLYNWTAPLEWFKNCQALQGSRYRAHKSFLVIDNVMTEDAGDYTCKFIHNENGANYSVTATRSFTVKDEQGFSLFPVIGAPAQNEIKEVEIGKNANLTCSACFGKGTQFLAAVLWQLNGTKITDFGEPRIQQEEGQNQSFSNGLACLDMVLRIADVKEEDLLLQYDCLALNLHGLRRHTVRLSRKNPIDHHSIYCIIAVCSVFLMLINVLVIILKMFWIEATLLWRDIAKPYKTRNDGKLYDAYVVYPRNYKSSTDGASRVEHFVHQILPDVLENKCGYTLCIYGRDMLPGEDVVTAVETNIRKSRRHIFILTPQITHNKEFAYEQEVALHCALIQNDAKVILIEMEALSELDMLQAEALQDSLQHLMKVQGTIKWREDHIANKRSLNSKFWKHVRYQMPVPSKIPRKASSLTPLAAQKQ
* = called active by the depositor; i = inactive; ! = not active in a repeat. Many of the other results were omitted from the sample, so hits are more common in it than they were.

SMILES	ST2 inh
COc1cc(OC2OC(COC3OCC(O)(CO)C3O)C(O)C(O)C2O)c2c(-c3ccc(O)c(O)c3)cc(=O)oc2c1 (stereo not drawn)	33%*
COc1ccc(C(=O)NC2CC(=O)N(Cc3cccc(F)c3)C2)cc1O (stereo not drawn)	i
CCc1ccc(S(=O)(=O)N2CCCN(S(=O)(=O)c3ccc(CC)cc3)CC2)cc1	i
O=C(Nc1ccc(F)cc1Cl)c1cc2c(=O)oc3ccccc3c2s1	i
CCOc1ccc2nc(Nc3nc4c(c(=O)[nH]3)CCC4)nc(C)c2c1	31%*
Cc1[nH]nc2c1[C@]1(C(=O)N(CC(N)=O)c3ccccc31)C(C#N)=C(N)O2	i
COc1ccccc1N1CCN([C@@H]2[C@H](O)[C@H](CO)O[C@@H]2CNS(=O)(=O)c2cccs2)CC1	i
CCC(=O)Nc1cccc(C(=O)N2CCn3cccc3C2CC)c1 (stereo not drawn)	i
N/C(=N\OC(=O)c1ccccc1F)c1nonc1N	i
O=S(=O)(N1CCc2ccccc2C1)N1CCCC1c1ccccn1 (stereo not drawn)	i
O=C(C1CC1)N1CCc2cc(Br)cc(S(=O)(=O)N3CCc4ccccc43)c21	i
CCOc1ccc(CCCC(=O)N2CCCCC2CO)cc1C (stereo not drawn)	i
COc1cc(C2NC(=O)CCC2[N+](=O)[O-])cc(Cl)c1O (stereo not drawn)	i
CCOc1cc(Br)cc(C=O)c1O	i
Cc1cccc(NC(=O)CN2C(=O)C(=O)c3ccccc32)c1	i
COc1ccc(S(=O)(=O)Nc2cc(C)ccc2C)cc1	i
O=C(O)CCCC[C@@H]1CCSS1	i
O=C(O)CCC(=O)N[C@H]1CCN2C(=O)c3cc(-c4ccccc4)ccc3NC(=O)[C@H]12	i
COc1cc(Br)c(Br)c(C=Nc2ccc(F)cc2)c1O	i
COc1ccccc1-n1c(SCc2ccccc2)nc2c(c1=O)SCC2	i
CN(C)CC1(O)CCCN(C(=O)c2cnc(N3CCOCC3)nc2)C1 (stereo not drawn)	i
COc1ccc(N=Cc2cc(Br)cc(Cl)c2O)cc1	i
Cc1cc(C)n2c(Br)c(CN3CCC(C(N)=O)CC3)nc2n1	i
COCCN[C@H]1[C@@H]2OC[C@@H](O2)[C@@H](NCc2ccc(-c3ccccc3)cc2)[C@@H]1O	36%*
CCOc1ccc(C(=O)Nc2nc3ccc4sc(C)nc4c3s2)cc1	i
SMILES	ST2 inh
CN1C(=O)S/C(=C/c2ccccc2OCc2ccc(C(=O)O)cc2)C1=O	i
CCSc1oc(-c2ccc(C)cc2)nc1S(=O)(=O)c1ccccc1	i
CCN(CC)CN1C(=O)C(=Nc2cccc(C(F)(F)F)c2)c2ccccc21	32%*
COc1ccc(C(=O)N2CCCc3ccccc32)cc1	i
Cc1cc(C)c(NC(=O)CN2CCN(Cc3ccccc3F)S2(=O)=O)c(C)c1	i
OCC1CCCN(Cc2ccc3c(c2)Cc2ccccc2-3)C1 (stereo not drawn)	98%*
O=C(O)C[C@@H]1CCN(C(=O)Cc2cccs2)C[C@@H]1CCN1CCOCC1	54%*
COc1cc2c(cc1OC)CN(C1CCCN(Cc3ccc(C#CCCO)cc3)C1)CC2 (stereo not drawn)	i
COc1ccc2cccc(O)c2n1	i
COc1ccc(NC(=O)Nc2ccc(I)cc2)cc1	i
Cc1ccc(NC(=O)c2cccc(Cl)c2)c(C)c1	i
CCOc1ccc(S(=O)(=O)N=C2C=CC(=O)c3ccccc32)cc1	49%*
CC(C)(C)CC(=O)Nc1ccc([N+](=O)[O-])cc1	i
COc1ccc(OC)c(C=Nc2ccc(S(N)(=O)=O)cc2)c1	i
O=C1NC(=Nc2ccc(O)cc2)S/C1=C\c1cccc(O)c1	i
Cc1ccc(C(=O)N2CCC(C(Cc3ccc(F)cc3F)N(C)C(=O)C3CC3)CC2)s1 (stereo not drawn)	i
Cn1c(=O)c2c(nc(SCc3cccc(Br)c3)n2C)n(C)c1=O	i
O=C(Cn1ccnc1)c1ccc(Cl)cc1Cl	i
CCOc1ccc(/C=C2/OC(=O)c3c2cc(C)[nH]c3=O)cc1OC	51%*
NC(=O)CSc1nc2c([nH]c3ccccc32)c(=O)n1-c1ccccc1	i
FC(F)(F)c1cccc(CC2CN(CCCn3cccn3)CCO2)c1 (stereo not drawn)	i
CC(=O)Nc1ccc2cccccc1-2	56%*
CCOc1ccccc1CN1CCN(Cc2cnc(-c3ccccc3C)nc2)CC1CCO (stereo not drawn)	i
CC(=O)NC(=Nc1nc(C)c2cc(C)ccc2n1)NC(C)=O	i
COc1ccc(CNC(=O)C2(O)c3ccccc3NC(=O)N2c2cccc(OC)c2)cc1 (stereo not drawn)	i
SMILES	ST2 inh
O=C(NCc1cccnc1)c1ccc2c(c1)N(Cc1ccccc1)C(=O)CS2	i
CC1=C[C@@H](CNCCN2CCOCC2)[C@H](C(C)C)C[C@H]1Cc1nnc(-c2cccnc2)o1	i
CN(Cc1ccccc1)C(=O)COc1ccc(Cl)cc1	i
O=C(O)CN1C(=O)S/C(=C\c2ccco2)C1=O	74%*
CCOc1ccc(NC(=O)c2c(-c3ccccc3)noc2C)c([N+](=O)[O-])c1	38%*
COCCN(CC1CCN(Cc2ccccc2F)CC1)C(=O)c1cnc(C)cn1	i
Cc1nc2ccc(NC(=O)N3CCN(c4ccccc4)CC3)cc2nc1C	i
O=C(c1ccc(N2CCC(NCC3(N4CCOCC4)CCCC3)CC2)cc1)N1CCCC(O)C1 (stereo not drawn)	31%*
COc1cc(C=C2C(=O)OC(C)(c3ccccc3)OC2=O)ccc1OCc1cccc(C(=O)O)c1 (stereo not drawn)	i
COc1ccc(NC(=O)CC2CCCCC2)c(OC)c1	i
Cc1ccc(-c2ccc(/C=C3/NC(=O)NC3=O)o2)cc1[N+](=O)[O-]	41%*
COc1ccc2c(C)c(C(=O)O)oc2c1	i
Cc1cc(CN(C)C)c(O)c(CCc2ccccc2)n1	i
COc1ccc(CNC(=O)C[C@@H]2CCNC[C@@H]2Cc2cc(CSc3ccccc3)on2)cc1	i
CCN(CC)C(=O)c1cc2cc3cc(OC)ccc3nc2s1	i
CCOC(=O)c1sc2nc(C)nc(N3CCCCCC3)c2c1C	i
CCOc1ccc2sc(C=NCCc3ccccn3)c(O)c2c1	i
CN(C)C(=O)c1ccc2c(c1)N(C)C(CC(=O)NCc1ccno1)CO2 (stereo not drawn)	i
Cc1c(C(=O)O)cccc1-c1ccc(/C=C/[N+](=O)[O-])o1	61%*
Cc1cccc(C(=O)Nc2cccc([N+](=O)[O-])c2C)c1	i
N#C/C(=C\c1ccc(O)cc1O)c1nc2ccccc2[nH]1	i
O=C1C2C3c4ccccc4C([N+](=O)[O-])(c4ccccc43)C2C(=O)N1c1ccc(O)cc1 (stereo not drawn)	i
CC(C)(C)C1=CC(=O)c2c(ccc(C(C)(C)C)c2O)C1=O	65%*
COc1cccc(NC(=O)CCC2CCN(C(=O)c3cc(C)oc3C)CC2)c1	i
O=C(c1n[nH]c2c1CCC2)N1CCc2c(c(C(=O)N3CCOCC3)nn2CCCc2ccccc2)C1	i
Cc1nc(N2CCC(NC3CCCc4ccccc43)CC2)nc2ccc(F)cc12 (stereo not drawn)	i
COc1cccc(C2=NN(C(=O)c3cccc(Cl)c3)C(O)(C(F)(F)F)C2)c1 (stereo not drawn)	i
O=C(Nc1ccccc1Cl)c1ccccc1[N+](=O)[O-]	i

Screening results as filed in PubChem BioAssay.
